About 83,000 compounds went through this panel and 20% of them were active in at least one assay; those are over-represented in the sample as a whole.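 96-well plates, one dose, 48 hours. Percent growth reported; active if below 10.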 A number with no mark means an inactive call. Active and inactive are the calls of the source.
Assays:
Assay in all cases: NCI-60 one-dose screen, 48 h (100 = growth as untreated, 0 = no growth, -100 = all killed)
Conditions in all cases: 10 µM unless noted
[1] = test system: SR leukemia
[2] = test system: OVCAR-8 ovarian
[3] = test system: OVCAR-5 ovarian
[4] = test system: OVCAR-4 ovarian
[5] = test system: SK-OV-3 ovarian
[6] = test system: IGROV1 ovarian
[7] = test system: OVCAR-3 ovarian
[8] = test system: NCI/ADR-RES ovarian
[9] = test system: HS 578T breast
[10] = test system: RPMI-8226 leukemia

SMILES	growth [1]	growth [2]	growth [3]	growth [4]	growth [5]	growth [6]	growth [7]	growth [8]	growth [9]	growth [10]
CCC(=O)c1cc([N+](=O)[O-])c(Br)s1	-19.5% (active)	91.4%	99%	109%	95.8%	105%	82.4%	105%		
COC(=O)c1nc(=S)[nH]c(C(=O)OC)c1C(=O)c1ccc(Cl)c(Cl)c1	115%	111%	118%	104%	107%	112%	122%	110%	102%	
COc1cc(NCc2ccc3nc(N)nc(N)c3c2C)cc(OC)c1OC (tested in a mixture with another compound)	31.7%		36.9%		58%	-10.2% (active)	55.3%	32.2%	44.1%	
O=C(CCl)N1c2ccccc2Sc2c1ccc1ccccc21	12.9%	64.2%	108%		106%	34.4%	74.3%	75.3%	82.1%	
CCOc1ccc(C(CN2CCOCC2)C(C)=O)cc1OC (stereo not drawn)	65.2%	96.3%	99.1%	98.2%	99.4%	113%	88.3%	107%	97.7%	
COc1cc(NC(=O)C2=C(C)NC(C)=C(C(=O)Nc3cc(OC)c(Cl)cc3OC)C2c2cccc([N+](=O)[O-])c2)c(OC)cc1Cl		38.3%	34.4%	39.4%	52.1%	11.4%	32.3%	22%	8.61% (active)	25.6%
CCCCCCCCC(=O)OCCCC(CCC(CCC1CCCO1)OC(=O)CCCCCCCC)OC(=O)CCCCCCCC (stereo not drawn)		103%	99.5%	102%	96.4%	107%	110%	103%	97.1%	
Cc1ccc2c(c1)sc(-c1ccc(N(C)C)cc1)[n+]2C		16.3%	14.4%	20.3%	-14.2% (active)	8.14% (active)	-14.8% (active)	81.3%	20.3%	-56.7% (active)
COc1cccc2c1C(=O)c1c(O)c3c(c(O)c1C2=O)C[C@@](O)(C(=O)CO)C[C@@H]3OC1CC(OC(C)=O)C(OC(C)=O)C(C)O1 (stereo partly drawn)		0.76% (active)	1.32% (active)	-4.7% (active)	-10.4% (active)		-41.2% (active)	2.46% (active)	-10.9% (active)	-43.5% (active)
O=C(c1ccc(O)c(Br)c1)c1ccc(O)c(Br)c1		106%	110%	103%	116%	114%	114%	105%	113%	99.5%
CN1CSC(=S)N(Cc2ccccc2)C1		97.8%	103%	112%	114%	92.9%	65%	102%	108%	31.4%
Cc1nn(CCO)c(C)c1N=[N+]([O-])c1c(C)nn(CCO)c1C		79%	83.6%	13.7%	115%		-88.1% (active)	96.1%	103%	-35% (active)
CCCCCCCCCCCC[N+]1(CCCCCCCCCCCC)CCCC(C)C1 (stereo not drawn)		-92.1% (active)	-98.3% (active)	-86.3% (active)	-96.2% (active)		-88.7% (active)	19.6%	-40.8% (active)	-63.1% (active)
CCOc1cc(F)c([N+](=O)[O-])cc1[N+](=O)[O-]		19.6%	77.9%	46.9%	99.3%	91.9%	46.7%	11.8%	90.6%	24.2%

Reference: PubChem BioAssay (NCI)
